Measured values: PubChem BioAssay (NCATS)
Results filed as inconclusive are left out. Where a call stands in place of a potency, no number is given. Calls of active or inactive are those of the source. Calls follow the shape of the dose curve; as a rule, active = well fitted inhibition curve with a large enough effect; inconclusive = small, poorly fitted or top-dose-only effect; inactive = flat fitted curve, though single readings scatter. Numbered stars: 1 amine (or outer) side, 2 acyl side, 3 side chain; on linkers, the order of the positions; unused ones are H or OH. Bridge positions count the residues as written; N and C are the ends. Square brackets hold non-standard residues; d marks the D form. Peptide text beside a SMILES is read from it. * marks the point of attachment. ξ: configuration not given here. ΔAla(Z-3-ureido) = NC(=O)N/C=C(\N)C(=O)O; ξDab(CH2SO3H) = NC(CCNCS(=O)(=O)O)C(=O)O; X2 = NC1=NC(O)CC(C(N[*:1])C(=O)[*:2])N1; X1 = NC1=NCCC(C(N[*:1])C(=O)[*:2])N1; Heptanoyl(6-Me) = CC(C)CCCCC(=O)*; ξβ3hOrn = NCCCC(N)CC(=O)*; Dab = NCC[CH](N)C(=O)O; Dap = NC[CH](N)C(=O)O

How the values were obtained:
Assay in all cases: qHTS profiling for inhibitors of Plasmodium falciparum proliferation (AID 504749); also: nearly all actives have a fitted effect of over 60% in size
Settings in all cases: P. falciparum in erythrocytes, SYBR Green DNA, 72 h; series mostly up to 28.7 µM
7G8 = test system: 7G8
Procedure, shortened: (§1)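 Parasite proliferation within erythrocytes, 72 h exposure. Endpoint: SYBR Green I fluorescence after overnight lysis at room temperature. Controls: 0.29 uM artemisinin, DMSO.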

C2A = test system: C2A
Procedure, shortened: as §1

CP192 = test system: CP192
Procedure, shortened: as §1

CP194 = test system: CP194
Procedure, shortened: as §1

CP203 = test system: CP203
Procedure, shortened: as §1

CP217 = test system: CP217
Procedure, shortened: as §1

CP237 = test system: CP237
Procedure, shortened: as §1

CP266 = test system: CP266
Procedure, shortened: as §1

CP268 = test system: CP268
Procedure, shortened: as §1

CP269 = test system: CP269
Procedure, shortened: as §1

CP291 = test system: CP291
Procedure, shortened: as §1

CP315 = test system: CP315
Procedure, shortened: as §1

CP329 = test system: CP329
Procedure, shortened: as §1

DIV30 = test system: DIV30
Procedure, shortened: as §1

HB3 = test system: HB3
Procedure, shortened: as §1

JCK = test system: JCK
Procedure, shortened: as §1

P94_40 = test system: P94_40
Procedure, shortened: as §1

PC26 = test system: PC26
Procedure, shortened: as §1

SC27B = test system: SC27B
Procedure, shortened: as §1

TAB109 = test system: TAB109
Procedure, shortened: as §1
Potency is read from the fitted curve at half-maximal effect.

Row | SMILES | Potency (7G8) | Potency (C2A) | Potency (CP192) | Potency (CP194) | Potency (CP203) | Potency (CP217) | Potency (CP237) | Potency (CP266) | Potency (CP268) | Potency (CP269) | Potency (CP291) | Potency (CP315) | Potency (CP329) | Potency (DIV30) | Potency (HB3) | Potency (JCK) | Potency (P94_40) | Potency (PC26) | Potency (SC27B) | Potency (TAB109)
1 | CC(=O)OCC(=O)[C@@]1(O)CCC2C3CCC4=CC(=O)CC[C@]4(C)C3=CC[C@@]21C (stereo partly drawn) | inactive | inactive | inactive | inactive | inactive | inactive | inactive | inactive | inactive | inactive | inactive | inactive | inactive | inactive | inactive | inactive | inactive | inactive | inactive | inactive
2 | CNCC(=O)NC(CCCN=C(N)N)C(=O)NC(C(=O)NC(Cc1ccc(O)cc1)C(=O)NC(C(=O)NC(Cc1cnc[nH]1)C(=O)N1CCCC1C(=O)NC(C)C(=O)O)C(C)C)C(C)C (stereo not drawn) | inactive | inactive | inactive | inactive | inactive | inactive | inactive | inactive | inactive | inactive | inactive | inactive | inactive | inactive | inactive | inactive | inactive | inactive | inactive | inactive
3 | CC(N)C(=O)NCC(=O)NC1CSSCC(C(=O)O)NC(=O)C(CO)NC(=O)C(C(C)O)NC(=O)C(Cc2ccccc2)NC(=O)C(C(C)O)NC(=O)C(CCCCN)NC(=O)C(Cc2c[nH]c3ccccc23)NC(=O)C(Cc2ccccc2)NC(=O)C(Cc2ccccc2)NC(=O)C(CC(N)=O)NC(=O)C(CCCCN)NC1=O (stereo not drawn) | inactive | inactive | inactive | inactive | inactive | inactive | inactive | inactive | inactive | inactive | inactive | inactive | inactive | inactive | inactive | inactive | inactive | inactive | inactive | inactive
4 | O=C(O)c1ccccc1-c1c2cc(Br)c(=O)c(Br)c-2oc2c(Br)c(O)c(Br)cc12 | inactive | inactive | inactive | inactive | inactive | inactive | inactive |  | inactive | inactive | inactive | inactive | inactive | inactive | inactive | inactive | inactive | inactive | inactive | inactive
5 | CC1(C)C(/C=C/C=C/C=C/C=C2\N(CCCCS(=O)(=O)O)c3ccc4ccccc4c3C2(C)C)=[N+](CCCCS(=O)(=O)[O-])c2ccc3ccccc3c21 | inactive | inactive | inactive | inactive | inactive |  | inactive | inactive | inactive | inactive | inactive | inactive | inactive | inactive | inactive | inactive | inactive | inactive | inactive | inactive
6 | CCOC(=O)C(CS)NCCN[C@@H](CS)C(=O)OCC (stereo partly drawn) | inactive | inactive | inactive | inactive | inactive | inactive | inactive | inactive | inactive | inactive | inactive | inactive | inactive | inactive | inactive | inactive | inactive | inactive | inactive | inactive
7 | NC(=O)CCC1NC(=O)C(Cc2ccccc2)NC(=O)C(Cc2ccc(O)cc2)NC(=O)CCSSCC(C(=O)N2CCCC2C(=O)NC(CCCN=C(N)N)C(=O)NCC(N)=O)NC(=O)C(CC(N)=O)NC1=O (stereo not drawn) | inactive | inactive | inactive | inactive | inactive | inactive | inactive | inactive | inactive | inactive | inactive | inactive | inactive | inactive | inactive | inactive | inactive | inactive | inactive | inactive
8 | CC(C)CC(NC(=O)C(COC(C)(C)C)NC(=O)C(Cc1ccc(O)cc1)NC(=O)C(CO)NC(=O)C(Cc1c[nH]c2ccccc12)NC(=O)C(Cc1cnc[nH]1)NC(=O)C1CCC(=O)N1)C(=O)NC(CCCN=C(N)N)C(=O)N1CCCC1C(=O)NNC(N)=O (stereo not drawn) | inactive | inactive | inactive | inactive | inactive | inactive | inactive | inactive | inactive | inactive | inactive | inactive | inactive | inactive | inactive | inactive | inactive | inactive | inactive | inactive
9 | Cn1cc(O)nc1NC(=O)Nc1cccc(Cl)c1 | inactive | inactive | inactive | inactive | inactive | inactive | inactive | inactive | inactive | inactive | inactive | inactive |  | inactive | inactive | inactive | inactive | inactive | inactive | inactive
10 | O=C1/C(=C\c2cccs2)CCC/C1=C/c1cccs1 |  | inactive | inactive | inactive | inactive | inactive | inactive | inactive | inactive | inactive | inactive | inactive | inactive | inactive | inactive | inactive | inactive | inactive | inactive | inactive
11 | C=CC1=C(C(=O)O)N2C(=O)[C@@H](NC(=O)C(N=O)c3csc(N)n3)[C@H]2SC1 (stereo partly drawn) | inactive | inactive | inactive | inactive | inactive | inactive | inactive | inactive | inactive | inactive | inactive | inactive | inactive | inactive | inactive | inactive | inactive | inactive | inactive | inactive
12 | CCC(C)C1NC(=O)C(Cc2ccc(O)cc2)NC(=O)C(N)CSSCC(C(=O)N2CCCC2C(=O)NC(CC(C)C)C(=O)NCC(N)=O)NC(=O)C(CC(N)=O)NC(=O)C(CCC(N)=O)NC1=O (stereo not drawn) | inactive | inactive | inactive | inactive | inactive | inactive | inactive | inactive | inactive | inactive | inactive | inactive | inactive | inactive | inactive | inactive | inactive | inactive | inactive | inactive
13 | NCCCC(N)CC(=O)NCC1NC(=O)C(CO)NC(=O)C(N)CNC(=O)C(C2CCN=C(N)N2)NC(=O)/C(=C/NC(N)=O)NC1=O (stereo not drawn) (H-[Dap]S[Dap](ξβ3hOrn)[ΔAla(Z-3-ureido)][X1]; lactam 1-C; configuration not given here) | inactive | inactive | inactive | inactive | inactive | inactive | inactive | inactive | inactive | inactive | inactive | inactive | inactive | inactive | inactive | inactive | inactive | inactive | inactive | inactive
14 | CC(C)C[C@H](NC(=O)[C@@H](Cc1c[nH]c2ccccc12)NC(=O)[C@@H](Cc1ccc(O)cc1)NC(=O)[C@@H](CO)NC(=O)[C@@H](Cc1c[nH]c2ccccc12)NC(=O)C(Cc1cnc[nH]1)NC(=O)C1CCC(=O)N1)C(=O)N[C@@H](CCCN=C(N)N)C(=O)N1CCC[C@@H]1C(=O)NCC(N)=O (stereo partly drawn) | inactive | inactive | inactive | inactive | inactive | inactive | inactive | inactive | inactive | inactive | inactive | inactive | inactive | inactive | inactive | inactive | inactive | inactive | inactive | inactive
15 | CC(C)C(NC(=O)C(CC(=O)O)NC(=O)C(CCCCN)NC(=O)C(N)CCCN=C(N)N)C(=O)NC(Cc1ccc(O)cc1)C(=O)O (stereo not drawn) (H-RKDVY-OH; configuration not given here) | inactive | inactive | inactive | inactive | inactive | inactive | inactive | inactive | inactive | inactive | inactive | inactive | inactive | inactive | inactive | inactive | inactive | inactive | inactive | inactive
16 | CCC(C)C1NC(=O)C(CCNCS(=O)(=O)O)NC(=O)C(NC(=O)C(CCNCS(=O)(=O)O)NC(=O)C(NC(=O)C(CCNCS(=O)(=O)O)NC(=O)CCCCC(C)C)C(C)O)CCNC(=O)C(C(C)O)NC(=O)C(CCNCS(=O)(=O)O)NC(=O)C(CCNCS(=O)(=O)O)NC(=O)C(C(C)CC)NC1=O (stereo not drawn) ({Heptanoyl(6-Me)}-[ξDab(CH2SO3H)]T[ξDab(CH2SO3H)][Dab][ξDab(CH2SO3H)]II[ξDab(CH2SO3H)][ξDab(CH2SO3H)]T; lactam 4-C; configuration not given here) | inactive | inactive | inactive | inactive | inactive | inactive | inactive | inactive | inactive | inactive | inactive | inactive | inactive | inactive | inactive | inactive | inactive | inactive | inactive | inactive
17 | CCC1NC(=O)C(NC(=O)c2ncccc2O)C(C)OC(=O)C(c2ccccc2)NC(=O)C2CC(=O)CCN2C(=O)C(Cc2ccccc2)N(C)C(=O)C2CCCN2C1=O (stereo not drawn) | 8.91 µM (active) | inactive | inactive | inactive | inactive | inactive | inactive | inactive | inactive | inactive | inactive | inactive | inactive | inactive |  | inactive |  | inactive | inactive | inactive
18 | COc1ccc(-c2nc3ccc(C4=C(C)CC(=O)NN4)cc3[nH]2)cc1 | 8.91 µM (active) |  | inactive |  |  | inactive |  | inactive |  |  | inactive | inactive | inactive |  | inactive | inactive | inactive |  |  | 
19 | NCCCC(N)CC(=O)NC1CNC(=O)C(C2CC(O)N=C(N)N2)NC(=O)/C(=C/NC(N)=O)NC(=O)C(CO)NC(=O)C(CO)NC1=O (stereo not drawn) (ξβ3hOrn-[Dap]SS[ΔAla(Z-3-ureido)][X2]; lactam 1-C; configuration not given here) | inactive | inactive | inactive | inactive | inactive | inactive | inactive | inactive | inactive | inactive | inactive | inactive | inactive | inactive | inactive | inactive | inactive | inactive | inactive | inactive
20 | O=C(OCC1OC(OC(=O)c2cc(O)c(O)c(OC(=O)c3cc(O)c(O)c(O)c3)c2)[C@@H](OC(=O)c2cc(O)c(O)c(OC(=O)c3cc(O)c(O)c(O)c3)c2)C(OC(=O)c2cc(O)c(O)c(OC(=O)c3cc(O)c(O)c(O)c3)c2)C1OC(=O)c1cc(O)c(O)c(OC(=O)c2cc(O)c(O)c(O)c2)c1)c1cc(O)c(O)c(OC(=O)c2cc(O)c(O)c(O)c2)c1 (stereo partly drawn) | 2 µM (active) | 2.82 µM (active) | 7.57 µM (active) | 3.79 µM (active) | 4.26 µM (active) | 3.55 µM (active) | 2.51 µM (active) | 3.79 µM (active) | 3.38 µM (active) | 1.9 µM (active) |  | 5.36 µM (active) | 4.26 µM (active) | 5.36 µM (active) | 2 µM (active) | 10 µM (active) | 2.82 µM (active) | 7.57 µM (active) | 3.16 µM (active) | 2.82 µM (active)
